Screens (PubChem)
Most compounds without a hit are left out; they make up all but 6.8% or so of the library.
PINK1 modulator = changes PINK1 expression. PINK1 immunofluorescence, high-content cytometry, 24 h. Potency, µM (titrated, usually from 76.6 µM), inactives show at the highest dose activation (PINK1 increase), hits mostly activators. actives 0.2% (n = 410,000); active means well fitted activation curve with a large enough effect; inconclusive means small, poorly fitted or top-dose-only effect; cell line not stated here; further: % of control where 0% means no effect; nearly all actives have a fitted effect of over 65% in size
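Stable cell line treated 24 h with compounds at 5 concentrations (CCCP controls), then fixed and immunostained for PINK1 plus nuclear and cell stains; PINK1 immunofluorescence quantified by laser-scanning microplate cytometry.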
KB-V1 MDR tox = KB-V1 MDR subline cytotoxicity; actives 3.4% (n = 400,000); AID 1347076; Potency, µM (titrated, usually from 46.1 µM), usual class: cytotoxic; KB-V1 MDR cells viability, CellTiter-Glo, 72 h; further: on the % scale 0 is the no-effect control and ±100 the full control effect; nearly all actives have a fitted effect of over 60% in size
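Cells of the MDR subline KB-V1 are plated, dosed with compound at multiple concentrations, and incubated 72 h at 37 degrees C; CellTiter-Glo is then added and luminescence read after 10 min.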
KB-3-1 tox = kills parental KB-3-1 adenocarcinoma cells | KB-3-1 viability, CellTiter-Glo ATP luminescence, 72 h | Potency, µM (top dose mostly 46.1 µM), usual class: cytotoxic | actives 1.4% (n = 400,000); further: on the % scale 0 is the no-effect control and ±100 the full control effect; nearly all actives have a fitted effect of over 60% in size
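Cytotoxicity in the drug-sensitive parental line KB-3-1 was scored as loss of CellTiter-Glo luminescence following 72 h incubation with compound. Values come from curve fitting of normalized concentration-response data.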
MCF10A rerep = induces DNA re-replication in MCF 10a normal breast cells; AID 624296; actives 2.9% (n = 350,000); MCF 10A DNA re-replication, Hoechst nuclear intensity, 48 h; Potency, µM (top dose mostly 46.1 µM), for the others: top-dose activity, positive = re-replication, actives largely listed as activators; further: % of control where 0% means no effect; nearly all actives have a fitted effect of over 50% in size
TSG101-PTAP inh = blocks PTAP/TSG101 interaction to inhibit HIV-1 budding | Fluorescence polarization, FITC-PTAP peptide / Tsg101 binding | Potency, µM (doses to about 115 µM), inactives show at the top dose activity change, negative = inhibition, usual class: inhibitors | 340,000 tested, under 10 active | AID 493005; active means well fitted inhibition curve with a large enough effect in the main read-out, with a control signal flat, not every such curve was filed as active; inconclusive means small, poorly fitted or top-dose-only effect, or effect the other way, or a change in a side signal; inactive means no such curve, though single readings can be large or run the other way; further: % of control where 0% means no effect
Target sequence (Q99816 whole entry, looked up): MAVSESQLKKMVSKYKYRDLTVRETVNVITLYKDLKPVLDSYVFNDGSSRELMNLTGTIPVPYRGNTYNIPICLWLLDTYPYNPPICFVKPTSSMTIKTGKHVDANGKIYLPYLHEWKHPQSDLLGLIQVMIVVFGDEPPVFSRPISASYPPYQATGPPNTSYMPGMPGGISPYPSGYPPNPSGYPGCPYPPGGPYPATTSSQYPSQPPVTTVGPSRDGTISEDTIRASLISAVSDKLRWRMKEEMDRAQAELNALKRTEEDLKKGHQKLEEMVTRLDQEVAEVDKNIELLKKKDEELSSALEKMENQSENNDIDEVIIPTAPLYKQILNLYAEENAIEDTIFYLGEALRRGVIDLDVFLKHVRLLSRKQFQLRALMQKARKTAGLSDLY
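Compounds were pin-transferred onto Tsg101 binding domain (10 uM final) in HEPES pH 7.5 buffer, then FITC-PTAP peptide was added at 50 nM final. After 20 min at RT, polarization reported peptide displacement across a qHTS concentration series.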
SW480 rerep = DNA re-replication induction in SW480 cells | SW480 DNA re-replication, Hoechst DNA content imaging, 48 h | Potency, µM (series often up to 46.1 µM), for inactives: at the top dose re-replication activation, actives largely listed as activators | actives 1.8% (n = 340,000); further: % of control where 0% means no effect; nearly all actives have a fitted effect of over 55% in size
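First, 250 cells per well were seeded. Next, compound or vehicle (23 nL) was pinned in, plates sat 48 hr at 37 C. Finally Hoechst was added for 40 min before fluorescence scanning.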
Numbers without * were called inactive; i = inactive; ? = inconclusive; . = not tested or not shown; ! = repeats disagree; [ ] = another dose, or the depositor's remark. Unless noted, the call rests on the fitted dose curve; in most records, active means well fitted curve in the direction sought with a large enough effect; inconclusive means small, poorly fitted or top-dose-only effect, or another doubt; inactive means no such curve, though single readings can be large; an effect the other way counts as inactive or inconclusive. Potency means the concentration at half of the fitted maximal effect.

SMILES	PINK1 modulator	KB-V1 MDR tox	KB-3-1 tox	MCF10A rerep	TSG101-PTAP inh	SW480 rerep
CCOCCCn1c(SCC(=O)N2CCOCC2)nc2ccccc2c1=O	2%	?	i	-15%	-3%	-13%
CCc1n[nH]c(=S)n1/N=C/c1ccccn1	2%	i	i	-6%	0%	0%
CCCC1=C(C(=O)OCC)C(/C=C/c2ccccc2)n2ncnc2N1 (stereo not given)	?	?	8.9µM*	?	-6%	?
COCCNC(=O)c1ccccc1NC(=O)c1nsc2ccccc12	0%	i	i	.	.	.
CCCn1c(SCC(=O)Nc2ccccc2OC)nnc1-c1ccco1	4%	?	?	6.5µM*	-1%	9.2µM*
CCCCc1nn2c(=O)cc(COC(=O)c3ccc(NC(=O)C4CCCCC4)cc3)nc2s1	0%	.	.	.	.	.
O=C(NCCN1CCC(n2c(=O)[nH]c3ccccc32)CC1)c1ccc(Cl)c(Cl)c1	2%	21µM*	?	.	.	.
COc1ccc(-n2c(SCC(=O)Nc3cccc(C(=O)O)c3)nnc2-c2ccco2)cc1	1%	i	i	-7%	0%	-14%
O=C1OCC2=C1C(c1ccc(F)cc1)c1cc3c(cc1N2)OCO3 (stereo not given)	5%	0.15µM*	0.037µM*	?	1%	0.16µM*
O=C(Cc1ccc(NC(=O)N2CCCCc3ccccc32)cc1)NCc1ccccc1Br	-2%	i	i	.	.	.
O=C(Nc1cc(Cl)cc(Cl)c1)c1ccc(F)c(S(=O)(=O)N2CCCC2)c1	12%	.	.	.	.	.
N#CC1=C(N)Oc2ccc3ccccc3c2C1c1cccnc1 (stereo not given)	13%	5.2µM*	?	1.6µM*	-7%	4.6µM*
CCCCCC(=O)Nc1cccc(C2=NOC3(C2)C[C@@H](C(N)=O)N(C(=O)CC(c2ccccc2)c2ccccc2)C3)c1 (stereo not given in full)	6%	i	16µM*	?	1%	4%
CCOC(=O)Nc1ccc2c(c1)N(C(=O)CN(CC)CC)c1ccccc1C=C2	.	?	i	12µM*	-2%	3%
CCN(C(=O)c1cn(CC(C)C)c(=O)c2cc(OC)c(OC)cc12)c1cc(OC)ccc1OC	1%	i	i	.	.	.
CN=C1C=CC(=C(c2ccc(N(C)C)cc2)c2ccc(N(C)C)cc2)C=C1	.	.	.	18%	.	?
CCOc1nc(NC(=O)NS(=O)(=O)Oc2ccc(Cl)cc2)nc(-c2ccccc2)n1	1%	i	i	.	.	.
COCCNS(=O)(=O)c1cc(-c2nn(C)c(=O)c3ccccc23)ccc1C	0%	?	i	0%	-5%	-4%
CO[C@@H]1[C@@H](OC2OC(C)C(OC3CC(C)(O)C(OC(=O)CC(C)C)C(C)O3)C(N(C)C)C2O)[C@@H](CC=O)C[C@@H](C)C(=O)/C=C\C2O[C@H]2C[C@@H](C)OC(=O)C[C@H]1OC(C)=O (stereo not given in full)	-1%	i	i	30µM*	.	19µM*
CC(C)=CNNC(=O)c1ccc(O)cc1	1%	i	i	.	.	.
COC(=O)c1ccc2c(=O)n(CCCCCC(=O)N3CCN(c4ccccc4)CC3)c(=O)[nH]c2c1	-1%	?	?	15µM*	-9%	-3%
COc1ccc(OC)c(-c2noc(N3CCN(c4cccc(C)c4C)CC3)n2)c1	0%	?	?	.	.	.
Cc1ccc(S(=O)(=O)Nc2ccc(Cl)cc2)cc1NC(=O)c1cc2c(s1)CCCC2	?	15µM*	i	?	0%	4%
COc1ccc(CNC(=O)Cn2c(=O)ccc3cc(S(=O)(=O)N4CCCC4)ccc32)cc1	-4%	i	i	.	.	.
COc1ccc(S(=O)(=O)Nc2ccccc2OC)cc1C	.	?	i	?	-2%	-4%
SMILES	PINK1 modulator	KB-V1 MDR tox	KB-3-1 tox	MCF10A rerep	TSG101-PTAP inh	SW480 rerep
CNc1nc(-c2cccnc2)nc2ccccc12	1%	.	.	.	.	.
COc1ccc(S(=O)(=O)N2C3CCC2CC(NC(=O)NC2CCCCC2)C3)cc1 (stereo not given)	.	16µM*	i	?	-6%	-2%
CCOC(=O)c1c(NC(=O)CN2C(=O)c3ccccc3C2=O)sc(Cc2ccc3c(c2)OCO3)c1C	1%	i	i	12%	-2%	-1%
CN(C)Cc1ccccc1-c1cncnc1Nc1ccncc1	-1%	.	.	.	.	.
CC(=O)N1CCc2c(sc(NC(=O)CCS(=O)(=O)c3ccccc3)c2C(N)=O)C1	2%	i	?	?	-8%	21µM*
COc1ccc(C(=O)CC(Nc2ccc([N+](=O)[O-])cc2)c2ccc(OC)cc2)cc1 (stereo not given)	-7%[38.3 µM]	10µM*	i	?	-6%	-2%
CN=c1scc(-c2cccs2)n1/N=C/c1ccccc1O	0%	?	?	15µM*	0%	11%
Cc1cccc(N(CC(=O)Nc2ccccc2-c2ccccc2)S(=O)(=O)c2ccccc2)c1C	1%	21µM*	?	12%	-7%	.
O=C(NCCS(=O)(=O)NCCCc1ccccc1)c1ccccc1	6%	i	i	1%	-7%	-269%
COc1ccc(C(CNC(=O)C(CCSC)NC(=O)c2ccccc2Cl)N2CCCC2)cc1 (stereo not given)	1%	?	i	?	-2%	-5%
COc1ccccc1-c1cc(C(F)(F)F)c(C#N)c(=O)[nH]1	1%	i	i	?	-3%	20%
CC(C)(C)CC(C)(C)N=C1Nc2ccc(Cl)cc2N[C@]12C[C@H]1CCCC(=O)N3CC[C@@H](C2)[C@@H]13	.	21µM*	?	.	.	.
C=CCc1ccccc1OCC(O)CN1CCOCC1 (stereo not given)	0%	i	i	9%	1%	12µM*
CN(Cc1ccccc1F)c1nc(-c2cccs2)nc2ccccc12	-1%	?	i	13µM*	-2%	?
O=[N+]([O-])c1ccc(N2CCN(Cc3ccccc3)CC2)s1	5%	?	i	-3%	2%	7%
NNC(=O)c1oc2nc(-c3ccc(Cl)cc3)cc(-c3ccccc3)c2c1N	3%	i	?	8.2µM*	-1%	23µM*
O=C1c2cccc3cccc(c23)C(=O)N1Cc1cccnc1	9%	i	i	0%	-3%	-15%
C(=C\c1nnc2c3ccccc3ncn12)/c1ccccc1	-1%	5.2µM*	12µM*	6.5µM*	-1%	?
O=S(=O)(NCC(c1ccco1)N1CCN(c2ccc(F)cc2)CC1)c1cc(F)ccc1F (stereo not given)	-1%	.	.	.	.	.
CCNC(=O)C1CCCN(c2nc(C)cc(C)n2)C1 (stereo not given)	-1%	i	i	-7%	-3%	-32%
